# In PubChem BioAssay (EPA / NIEHS):
# Records with an inconclusive call do not appear. Active and inactive are the calls of the source. Rule for the calls: active = hit-call score of the fitted dose curve at least 0.9, where 1 is the maximum; inconclusive = response in the unintended direction; inactive = score below 0.9.
# Key:
# [1] = LTEA_HepaRG_LDH_cytotoxicity: Cytotoxicity Assessment in the Life Technologies and Expression Analysis (LTEA) Assay (AID 2283563);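 for AC50: LDH activity released into spent culture medium as a marker of cell death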
# In short: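 Differentiated HepaRG cells in serum-free induction medium, exposed 48 h in duplicate to 8 half-log concentrations up to 100 uM in 0.5% DMSO. Cytotoxicity from LDH measured in spent medium, fit relative to DMSO.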
# [2] = TOX21_p53_BLA_p2_viability: Viability Assessment in the Tox21 HCT-116 p53 Agonism Beta-lactamase Assay, Phase 2 (AID 2283591);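 note: compound exposure lasted 16 h at 37 °C; actives lower the ATP signal meaning cytotoxicity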
# In short: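 HCT116 p53-bla cells, 4000/well, dosed after 5 h plating (217-fold dilution of DMSO stocks) and incubated 16 h at 37C. Viability taken as cellular ATP by CellTiter-Glo luminescence after 30 min RT; signal loss marks cytotoxicity.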
# [3] = target: Cellular tumor antigen p53 (Homo sapiens) (UniProt P04637); experiment: TOX21_p53_BLA_p2_ratio: Tox21 HCT-116 p53 Agonism Beta-lactamase Assay, Ratio, Phase 2 (AID 2283592)
# Chain of Cellular tumor antigen p53 (Homo sapiens) (P04637 whole entry, looked up): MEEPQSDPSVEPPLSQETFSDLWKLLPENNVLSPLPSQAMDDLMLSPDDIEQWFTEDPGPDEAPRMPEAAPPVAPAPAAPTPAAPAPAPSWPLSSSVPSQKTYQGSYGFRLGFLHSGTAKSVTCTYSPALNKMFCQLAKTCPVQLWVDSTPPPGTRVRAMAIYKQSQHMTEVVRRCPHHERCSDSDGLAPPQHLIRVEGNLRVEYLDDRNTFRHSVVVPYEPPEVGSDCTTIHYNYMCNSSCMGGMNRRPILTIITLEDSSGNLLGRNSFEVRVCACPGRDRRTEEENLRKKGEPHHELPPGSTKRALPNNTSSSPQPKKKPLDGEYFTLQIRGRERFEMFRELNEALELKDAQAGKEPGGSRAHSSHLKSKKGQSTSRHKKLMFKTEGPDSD
# In short: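 HCT-116 cells with p53-responsive beta-lactamase reporter, 4000 cells/well, preincubated 5 h, then compound in DMSO (217-fold dilution) for 16 h at 37C. CCF4-AM substrate 2 h at room temperature; 460/530 nm emission ratio fitted upward versus DMSO.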
# [4] = TOX21_p53_BLA_p3_viability: Viability Assessment in the Tox21 HCT-116 p53 Agonism Beta-lactamase Assay, Phase 3 (AID 2283593);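 note: cells exposed to compound for 16 h before reading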
# In short: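 HCT116 cells, 4000/well, dosed 5 h after plating by pin transfer (217-fold dilution from DMSO stock) and incubated 16 h at 37C, 5% CO2. Viability read as ATP luminescence with CellTiter-Glo after 30 min at room temperature.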
# [5] = target: Cellular tumor antigen p53 (Homo sapiens) (UniProt P04637); experiment: TOX21_p53_BLA_p3_ratio: Tox21 HCT-116 p53 Agonism Beta-lactamase Assay, Ratio, Phase 3 (AID 2283596)
# In short: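 HCT116 p53-bla cells (4000/well) given compound in DMSO (217-fold dilution) after 5 h, incubated 16 h at 37C. CCF4-AM substrate 2 h at room temperature; 460/530 nm emission ratio, gain fitted against DMSO.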
# [6] = TOX21_p53_BLA_p4_viability: Viability Assessment in the Tox21 HCT-116 p53 Agonism Beta-lactamase Assay, Phase 4 (AID 2283597);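 note: hits lower the luminescence signal meaning cytotoxicity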
# In short: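 HCT-116 p53-bla cells, 4000/well, dosed after 5 h attachment and incubated 16 h at 37 °C, 5% CO2. Viability from CellTiter-Glo ATP luminescence after 30 min at room temperature, taken after the beta-lactamase read; loss of signal indicates cytotoxicity.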
# [7] = target: Cellular tumor antigen p53 (Homo sapiens) (UniProt P04637); experiment: TOX21_p53_BLA_p5_ratio: Tox21 HCT-116 p53 Agonism Beta-lactamase Assay, Ratio, Phase 5 (AID 2283599)
# In short: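 HCT-116 p53-bla cells (4000/well) plated 5 h, dosed with compound (217-fold DMSO dilution) for 16 h at 37 C; CCF4-AM substrate 2 h at room temperature. Activity is the 460/530 nm emission ratio (405 nm excitation), fitted in gain-of-signal direction versus DMSO.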
# [8] = TOX21_p53_BLA_p5_viability: Viability Assessment in the Tox21 HCT-116 p53 Agonism Beta-lactamase Assay, Phase 5 (AID 2283600)
# In short: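 HCT-116 p53 beta-lactamase reporter cells, 4000/well, were exposed to compound (pin transfer, 217-fold dilution) for 16 hours at 37C. Cellular ATP was read by CellTiter-Glo luminescence after 30 min at room temperature.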
# [9] = target: Cellular tumor antigen p53 (Homo sapiens) (UniProt P04637); experiment: TOX21_p53_BLA_p4_ratio: Tox21 HCT-116 p53 Agonism Beta-lactamase Assay, Ratio, Phase 4 (AID 2283601)
# In short: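 HCT-116 p53 beta-lactamase reporter cells (4000/well) preincubated 5 h, then compound (217-fold dilution of DMSO stock) for 16 h at 37C. CCF4-AM substrate added 2 h at room temperature; 460/530 nm emission ratio fitted upward versus DMSO.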
# [10] = Tanguay_ZF_120hpf_MORT_legacy: (Legacy) Oregon State University Tanguay Lab 120 Hour Post-fertilization zebrafish Assay for Mortality (AID 2283633);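 for AC50: fitted as increase in binary mortality versus DMSO negative control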
# In short: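 Dechorionated Tropical 5D wild-type zebrafish embryos, one per well from 6 hpf, static exposure in 0.64% DMSO at 28C until 120 hpf. Mortality scored as binary by brightfield microscopy at 24 and 120 hpf.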
# [11] = Tanguay_ZF_120hpf_AXIS_legacy: (Legacy) Oregon State University Tanguay Lab 120 Hour Post-fertilization zebrafish Assay for Body Axis Malformation (AID 2283635);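 for AC50: potency for an increased fraction of larvae scored with body axis malformation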
# In short: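 Dechorionated wild-type Tropical 5D zebrafish embryos, one per well, statically exposed from 6 hpf to 120 hpf at 28C in 0.64% DMSO final. Body axis malformation scored present/absent by brightfield microscopy at 120 hpf; dead embryos excluded.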
# [12] = Tanguay_ZF_120hpf_EYE_legacy: (Legacy) Oregon State University Tanguay Lab 120 Hour Post-fertilization zebrafish Assay for Eye Malformation (AID 2283636);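 note: binary presence or absence of eye malformation scored by brightfield in 120 hpf larvae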
# In short: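 Dechorionated Tropical 5D zebrafish embryos, one per well from 6 hpf, static exposure to 120 hpf at 28C, 0.64% DMSO. Eye malformation scored present/absent by brightfield; dead embryos not scored.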
# [13] = Tanguay_ZF_120hpf_SNOU_legacy: (Legacy) Oregon State University Tanguay Lab 120 Hour Post-fertilization zebrafish Assay for Snout Malformation (AID 2283637)
# In short: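 Dechorionated tropical 5D wild-type zebrafish embryos exposed statically from 6 to 120 hpf at 28C, one per well, in 0.64% DMSO. Snout malformation scored as present/absent by brightfield at 120 hpf; dead embryos not scored.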
# [14] = Tanguay_ZF_120hpf_JAW_legacy: (Legacy) Oregon State University Tanguay Lab 120 Hour Post-fertilization zebrafish Assay for Jaw Malformation (AID 2283638);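 for AC50: active means more embryos with jaw malformation than DMSO controls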
# In short: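 Dechorionated Tropical 5D wild-type zebrafish embryos, one per well, exposed statically from 6 hpf to 120 hpf at 28C in 0.64% DMSO. Jaw malformation was scored by brightfield microscopy as present or absent. It was not scored in dead embryos.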
# [15] = Tanguay_ZF_120hpf_OTIC_legacy: (Legacy) Oregon State University Tanguay Lab 120 Hour Post-fertilization zebrafish Assay for Otic Vesicle Malformation (AID 2283639)
# In short: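 Otic vesicle malformation is read as a yes/no morphology call at 120 hpf. Exposure is static at 28C with 0.64% (vol/vol) DMSO; embryos that die are excluded from non-mortality endpoints.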
# [16] = Tanguay_ZF_120hpf_PE_legacy: (Legacy) Oregon State University Tanguay Lab 120 Hour Post-fertilization zebrafish Assay for Pericardial Edema (AID 2283640);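 for AC50: potency for increased incidence of pericardial edema versus DMSO baseline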
# In short: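 Tropical 5D wild-type zebrafish embryos were statically exposed until 120 hpf at 28C, with 0.64% DMSO final. Pericardial edema was scored by brightfield as present or absent; endpoints were not scored in dead embryos.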
# [17] = Tanguay_ZF_120hpf_BRAI_legacy: (Legacy) Oregon State University Tanguay Lab 120 Hour Post-fertilization zebrafish Assay for Brain Malformation (AID 2283641)
# In short: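 Tropical 5D wild-type zebrafish embryos exposed statically until 120 hpf at 28C, 0.64% DMSO final, sealed and dark. Brain malformation scored present/absent by brightfield at 120 hpf; dead embryos excluded. Trimethyltin chloride 5uM positive control.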
# [18] = Tanguay_ZF_120hpf_SOMI_legacy: (Legacy) Oregon State University Tanguay Lab 120 Hour Post-fertilization zebrafish Assay for Somite Malformation (AID 2283647)
# In short: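 Dechorionated Tropical 5D wild-type zebrafish embryos, one per well from 6 hpf, statically exposed at 28C to 120 hpf in 0.64% DMSO; somite malformation scored present/absent by brightfield; trimethyltin 5 uM positive control; dead embryos not scored.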
# [19] = Tanguay_ZF_120hpf_YSE_legacy: (Legacy) Oregon State University Tanguay Lab 120 Hour Post-fertilization zebrafish Assay for Yolk Sac Edema (AID 2283634);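 for AC50: actives raise the incidence of yolk sac edema above the DMSO baseline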
# In short: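 Dechorionated Tropical 5D wild-type zebrafish embryos were exposed statically, one per well, from 6 to 120 hpf at 28C in 0.64% DMSO. Yolk sac edema was scored present/absent by brightfield at 120 hpf, and dead embryos were excluded.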
# [20] = ATG_XTT_Cytotoxicity: Cytotoxicity Assessment in the Attagene TRANS-FACTORIAL HepG2 Assay (AID 2283584)
# In short: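 HepG2 cells transiently transfected with GAL4-UAS multiple reporter units, dosed 24 h; cytotoxicity read by XTT as loss of signal versus DMSO baseline.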
compound,measurement,setting,value
CC(C)N1C(=O)c2ccccc2NS1(=O)=O,outcome,[1],inactive
same,outcome,[2],inactive
same,outcome,[3],inactive
same,outcome,[4],inactive
same,outcome,[5],inactive
same,outcome,[6],inactive
same,outcome,[7],inactive
same,outcome,[8],inactive
same,outcome,[9],inactive
same,outcome,[10],inactive
same,outcome,[11],inactive
same,outcome,[12],inactive
same,outcome,[13],inactive
same,outcome,[14],inactive
same,outcome,[15],inactive
same,outcome,[16],inactive
same,outcome,[17],inactive
same,outcome,[18],inactive
CCOP(=O)(OCC)Oc1nc(Cl)c(Cl)cc1Cl,outcome,[1],inactive
same,outcome,[2],inactive
same,outcome,[3],inactive
same,outcome,[4],inactive
same,outcome,[5],inactive
same,outcome,[6],inactive
same,AC50,[7],38.3 µM (active)
same,outcome,[8],inactive
same,AC50,[9],61.7 µM (active)
same,AC50,[10],0.887 µM (active)
same,outcome,[19],inactive
same,outcome,[11],inactive
same,outcome,[12],inactive
same,outcome,[13],inactive
same,outcome,[14],inactive
same,outcome,[15],inactive
same,outcome,[16],inactive
same,outcome,[17],inactive
same,outcome,[18],inactive
COCC(=O)N(c1c(C)cccc1C)C(C)C(=O)OC (stereo not drawn),outcome,[1],inactive
same,outcome,[2],inactive
same,outcome,[3],inactive
same,outcome,[4],inactive
same,outcome,[5],inactive
same,outcome,[6],inactive
same,outcome,[7],inactive
same,outcome,[8],inactive
same,outcome,[9],inactive
same,outcome,[10],inactive
same,outcome,[19],inactive
same,outcome,[11],inactive
same,outcome,[13],inactive
same,outcome,[14],inactive
same,outcome,[16],inactive
same,outcome,[17],inactive
same,outcome,[18],inactive
Cc1ccc(N=CN(C)C=Nc2ccc(C)cc2C)c(C)c1,outcome,[1],inactive
same,outcome,[2],inactive
same,outcome,[3],inactive
same,outcome,[4],inactive
same,outcome,[5],inactive
same,outcome,[6],inactive
same,outcome,[7],inactive
same,outcome,[8],inactive
same,outcome,[9],inactive
same,outcome,[10],inactive
same,outcome,[19],inactive
same,outcome,[11],inactive
same,outcome,[12],inactive
same,outcome,[13],inactive
same,outcome,[15],inactive
same,outcome,[16],inactive
same,outcome,[17],inactive
same,outcome,[18],inactive
CC1(C)C(C(=O)OC(C#N)c2cccc(Oc3ccccc3)c2)C1(C)C (stereo not drawn),outcome,[1],inactive
same,outcome,[2],inactive
same,outcome,[3],inactive
same,outcome,[4],inactive
same,outcome,[5],inactive
same,outcome,[6],inactive
same,outcome,[7],inactive
same,outcome,[8],inactive
same,outcome,[9],inactive
same,outcome,[10],inactive
same,outcome,[19],inactive
same,outcome,[11],inactive
same,outcome,[12],inactive
same,outcome,[13],inactive
same,outcome,[14],inactive
same,outcome,[15],inactive
same,outcome,[16],inactive
same,outcome,[17],inactive
same,outcome,[18],inactive
COC(=O)N(C(=O)N1CO[C@@]2(C(=O)OC)Cc3cc(Cl)ccc3C2=N1)c1ccc(OC(F)(F)F)cc1,AC50,[1],60.5 µM (active)
same,outcome,[2],inactive
same,AC50,[3],46.3 µM (active)
same,outcome,[4],inactive
same,outcome,[5],inactive
same,outcome,[6],inactive
same,outcome,[7],inactive
same,outcome,[8],inactive
same,AC50,[9],37.6 µM (active)
same,outcome,[10],inactive
same,outcome,[19],inactive
same,outcome,[12],inactive
same,outcome,[13],inactive
same,outcome,[14],inactive
same,outcome,[15],inactive
same,outcome,[16],inactive
same,outcome,[17],inactive
same,outcome,[18],inactive
CCCCC(C#N)(Cn1cncn1)c1ccc(Cl)cc1 (stereo not drawn),outcome,[1],inactive
same,outcome,[2],inactive
same,outcome,[3],inactive
same,outcome,[4],inactive
same,outcome,[5],inactive
same,outcome,[6],inactive
same,outcome,[7],inactive
same,outcome,[8],inactive
same,outcome,[9],inactive
same,outcome,[10],inactive
same,AC50,[19],37.7 µM (active)
same,AC50,[11],56 µM (active)
same,AC50,[12],49.4 µM (active)
same,AC50,[13],48.6 µM (active)
same,AC50,[14],48 µM (active)
same,outcome,[15],inactive
same,AC50,[16],46.8 µM (active)
same,outcome,[17],inactive
same,outcome,[18],inactive
COC(=O)NS(=O)(=O)c1ccc(N)cc1,outcome,[1],inactive
same,outcome,[2],inactive
same,outcome,[3],inactive
same,outcome,[4],inactive
same,outcome,[5],inactive
same,outcome,[7],inactive
same,outcome,[9],inactive
same,outcome,[10],inactive
same,outcome,[19],inactive
same,outcome,[11],inactive
same,outcome,[12],inactive
same,outcome,[13],inactive
same,outcome,[14],inactive
same,outcome,[16],inactive
same,outcome,[17],inactive
CC1(C)C(C=C(Cl)Cl)C1C(=O)OC(C#N)c1cccc(Oc2ccccc2)c1 (stereo not drawn),outcome,[1],inactive
same,outcome,[20],inactive
same,outcome,[2],inactive
same,outcome,[3],inactive
same,outcome,[4],inactive
same,outcome,[5],inactive
same,outcome,[6],inactive
same,outcome,[7],inactive
same,outcome,[8],inactive
same,outcome,[9],inactive
same,outcome,[10],inactive
same,AC50,[19],1.7 µM (active)
same,AC50,[11],1.23 µM (active)
same,AC50,[12],1.82 µM (active)
same,AC50,[13],1.53 µM (active)
same,AC50,[14],1.66 µM (active)
same,outcome,[15],inactive
same,AC50,[16],1.66 µM (active)
same,outcome,[17],inactive
same,AC50,[18],1.86 µM (active)
